MITF inh – MITF inhibitors, primary screen, biochemical, AlphaScreen, human. actives 0.91% (n = 650,000). AlphaScreen MITF homodimerization, bead proximity signal. inhibition, % at 2.6 µM; in the data active = inhibition above about 50%;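 also: 0% = vehicle wells with protein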
Target sequence (O75030 whole entry, looked up): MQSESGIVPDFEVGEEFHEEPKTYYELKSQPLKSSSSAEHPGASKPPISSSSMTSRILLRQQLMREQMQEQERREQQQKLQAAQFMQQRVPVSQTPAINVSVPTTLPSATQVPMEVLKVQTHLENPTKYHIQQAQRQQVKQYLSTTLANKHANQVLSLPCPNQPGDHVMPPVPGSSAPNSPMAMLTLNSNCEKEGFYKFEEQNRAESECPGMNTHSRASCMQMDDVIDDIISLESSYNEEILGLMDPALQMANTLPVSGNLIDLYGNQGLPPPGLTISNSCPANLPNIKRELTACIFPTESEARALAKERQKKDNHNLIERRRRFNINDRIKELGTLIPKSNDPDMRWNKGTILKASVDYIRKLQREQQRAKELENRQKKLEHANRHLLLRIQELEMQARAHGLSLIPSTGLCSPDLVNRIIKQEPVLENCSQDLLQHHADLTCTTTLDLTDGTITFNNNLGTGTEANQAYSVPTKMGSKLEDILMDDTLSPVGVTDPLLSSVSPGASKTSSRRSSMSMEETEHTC
GPR151 activ – activators of human GPR151, primary screen, cell-based, PathHunter beta-arrestin, luminescence. G-protein coupled receptor 151 (Homo sapiens), Q8TDV0. activation, % at 11.2 µM. actives 1% (n = 650,000). PathHunter beta-arrestin GPR151 cells. AID 1508602, 2020; in the data active = activation above about 4.9%;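 also: 0% = median of compound wells and 100% = cells with positive control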
TEAD-YAP block – TEAD-YAP interaction inhibition, primary screen, TEAD-YAP interaction inhibitor project, luminescence, HEK-TIYL cells. TEAD-Gal4/YAP UAS-luciferase luminescence. inhibition, % at 9.12 µM. actives 1.4% (n = 640,000); in the data active = inhibition above about 32%;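 also: 0% = median of test compound wells and 100% = reference inhibitor wells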
FBW7 act – FBW7 E3 ligase activators, primary screen, biochemical, AlphaScreen, human; F-box/WD repeat-containing protein 7 (Homo sapiens), Q969H0; normalized activity (activation), % at 26.1 µM; AlphaScreen FBW7–phospho-cyclin E peptide binding, activator screen; actives 0.13% (n = 650,000); AID 1259310, 2017; in the data active = normalized activity above about 1.9%;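 also: purified mutant Fbw7 with reduced substrate affinity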
GPR151 confirm – GPR151 activators, triplicate retest, confirmation, cell-based, PathHunter beta-arrestin, luminescence; AID 1508609, 2020; activation, % at 11.2 µM; 6,700 tested, under 10 active; GPR151 PathHunter beta-arrestin cells, 90 min; % of EA-reagent control over plate median; shares compounds with GPR151 activ;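 active = mean percent activation across replicates above the confirmation screen cutoff of 4.91%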
GPR119 counter – GPR119 activators in beta-arrestin cells, counter-screen for GPR151 activator project, cell-based, PathHunter beta-arrestin, luminescence, triplicate. shares compounds with GPR151 activ. 90 min; 0 = compound-well median, 100 = enzyme-acceptor control. activation, % at 11.2 µM. actives 0.3% (n = 6,700). AID 1508611, 2020;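 active = mean percent activation in the counterscreen above 29.09%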;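 also: counterscreen on off-target GPR119 to flag nonselective hits from the GPR151 activator screen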
Numbers without * were called inactive; · = no result given. A selection: hits, their analogues and other compounds. The true share with any hit is near 3.5%.

SMILES	MITF inh	GPR151 activ	TEAD-YAP block	FBW7 act	GPR151 confirm	GPR119 counter
Cc1oc(-c2ccc(Cl)cc2)nc1CS(=O)CC(=O)NC1CCCCC1 (centres undefined)	12	8.3*	-3	0	1	-3
COCCCn1c(=O)[nH]c2ncc(-c3cccc(F)c3)nc21	14	0	-3	0	·	·
CCC(c1nnnn1C(C)(C)CC)N1CCN(Cc2ccccc2)CC1 (centres undefined)	4	6.3*	-9	0	-1	-13
O=C(NCc1nc2ccccc2[nH]1)c1cnc(NC2CCN(Cc3ccccc3)CC2)s1	-7	-3	3	0	·	·
COC(CNc1cc(-c2cccnc2)nc(C)n1)OC	-1	0	-5	0	·	·
CCCN1CCc2c(sc3nc(SCCc4ccccc4)nc(N)c23)C1	9	1	0	0	·	·
Nc1cccc(-c2cnn3c(NCC4CC4)ccnc23)c1	-10	-1	-11	0	·	·
CCOC(=O)c1cccc(NC(=S)NC(=O)c2ccncc2)c1	0	1	6	0	·	·
Cc1cc(C)cc(NC(=O)C2CCN(c3nnc(-n4c(C)ccc4C)s3)CC2)c1	5	5.5*	5	0	0	-10
CN1C(=O)CC(c2ccccc2[N+](=O)[O-])C2=C1CC(C)(C)CC2=O (centres undefined)	13	-2	10	0	·	·
Cc1ccc(NC(=O)c2sc3nc(C)nc(N4CCN(c5ccccn5)CC4)c3c2C)c(Br)c1	-1	8.8*	1	0	-1	11
Cc1ccc(CNC(=O)CCCn2c(=O)c3ccccc3n(CC(N)=O)c2=O)cc1	-3	5.2*	0	0	1	4
Cc1cccc(CN2C(=O)C3CCCN3c3ccc(C#N)cc32)c1 (centres undefined)	0	9.4*	-5	0	0	-7
CCc1nnc(NC(=O)/C=C/c2ccco2)s1	0	1	-34	0	·	·
Cc1cccc(CN2CCC(N(C)CCc3cnn(C)c3)CCC2=O)c1 (centres undefined)	-12	2	-17	0	·	·
O=C(O)CCc1nn2c3ccccc3n(CC(=O)O)c2nc1=O	-8	21*	7	0	0	5
Cc1ccc(OCC(=O)Nc2ccc3oc(=O)ccc3c2)c(C)c1	1	5.5*	5	0	0	-5
COc1ccc2c(c1)c(CC(=O)Nc1ccc(NC(C)=O)cc1)c(C)n2C(=O)c1ccc(Cl)cc1	-8	6.2*	·	·	0	11
O=C(CNC(=O)c1ccc(-c2ccccc2)cc1)OC1CCOC1=O (centres undefined)	38	-1	-3	0	·	·
COc1ccc2c(CC(=O)OCc3c(C)noc3C)coc2c1	0	5.1*	9	0	-2	-10
COC(=O)CC(NC1CCN(c2ccc(CC(=O)N3CCCC3)cc2)CC1)C(=O)OC (centres undefined)	8	6.1*	-10	0	1	23
Cc1cccc(NC(=O)CCC2CCN(C(=O)Cc3ccsc3)CC2)c1	16	5.2*	-7	0	0	1
O=C(CSc1nc2[nH]ncc2c(=O)n1-c1ccccc1)Nc1ccc([N+](=O)[O-])cc1Cl	-2	-1	15	0	·	·
Cc1sc2ncnc(Nc3ccc(Cl)cc3)c2c1C	-3	1	-1	0	·	·
Cc1cccn2c(CN[C@@H]3CCCC[C@H]3c3ccccc3)c(C(=O)N3CCOCC3)nc12	13	5.0*	-3	0	1	1
SMILES	MITF inh	GPR151 activ	TEAD-YAP block	FBW7 act	GPR151 confirm	GPR119 counter
CCOC(=O)c1nnn(CC(=O)NC(=O)Nc2cccc(CC)c2)c1C(=O)OCC	3	5.7*	3	0	1	10
CCn1cc(CCC(=O)NC(C)C)c2ccccc21	3	5.6*	-1	0	0	8
O=C(Nc1cc(Cl)c(Cl)cc1Cl)c1cnc2n(c1=O)CCS2	-7	7.7*	11	0	0	9
Cc1c(NC(=S)NC(=O)c2oc3ccccc3c2C)cccc1-c1nc2ccccc2s1	-2	10*	-9	0	1	18
Cc1ccc(-c2nc3nc(C)cc(=O)n3[nH]2)cc1	9	1	-14	0	·	·
Oc1ccc(/C=N/Nc2nnc3c(n2)[nH]c2ccccc23)cc1	23	-1	-31	0	·	·
O=C(N/N=C/c1ccc(O)cc1O)c1ccc(O)cc1	-1	-2	-22	-1	·	·
CCOc1ccc(S(=O)(=O)N2CCN(C)CC2)cc1-c1nc2c(C(C)(C)C)nn(C)c2c(=O)[nH]1	-6	5.1*	4	0	0	9
Cc1c(C(=O)Nc2cccc(NC(=O)c3cccs3)c2)cccc1[N+](=O)[O-]	-27	5.5*	-3	0	-1	-8
COC(=O)C1=C(C)NC(=O)/C1=C\c1cccc(C)c1	26	-1	-6	0	·	·
CCOC(=O)N1CCN(C(=O)C2CCCN(c3nn4c(=O)cc(C)nc4s3)C2)CC1 (centres undefined)	-11	5.6*	-1	0	0	-11
Cc1cc(NCCOc2ccccc2)nc(N2CCN(Cc3ccc4c(c3)OCO4)CC2)n1	6	6.0*	8	0	2	3
CN(Cc1coc2c(Cl)cc(Cl)cc2c1=O)CC(O)c1ccccc1 (centres undefined)	11	2	-5	0	·	·
CS(=O)(=O)c1ccc(-c2ccnc(Nc3ccc(-n4ccnn4)cc3)n2)cc1	14	1	11	0	·	·
O=C(NCc1ccc(F)cc1)c1ccc(S(=O)(=O)N(Cc2ccco2)C2CC2)o1	-3	0	1	0	·	·
O=C1CCCN1CCCNc1nc2ccccc2n2nnnc12	-7	5.9*	2	0	0	-8
CCCSc1ncccc1C(=O)Nc1c(C)noc1C	4	7.4*	-2	0	0	-6
Fc1cccc(-c2cnn3c(NCCc4cccnc4)ccnc23)c1	7	4	17	0	·	·
Cc1cncc2cccc(NC3CCCN(C(=O)c4cccc(Br)c4)C3)c12 (centres undefined)	6	-1	8	0	·	·
N/C(=N\OC(=O)CCC1CCCC1)c1ccc(Cl)cc1	17	6.0*	2	0	1	7
C/C(=N/NC(=O)c1n[nH]c2c1CCCC2)c1cccc(O)c1	-3	0	23	0	·	·
O=C(O)C(=O)/C=C(\O)c1ccc(Cl)cc1	3	13*	11	0	0	6
COc1ccc(/C(O)=C2\C(=O)C(=O)N(c3ccc(C(=O)O)cc3)C2c2ccccc2)cc1 (centres undefined)	31	9.3*	-35	0	0	11
COc1cc(C#N)c(NC(=S)N2CCCC2)cc1OC	7	5.4*	-1	0	-1	-3
Cc1ccc(C2=NS(=O)(=O)N(C)C(C(=O)NCC(C)C)=C2)cc1	4	2	0	0	·	·

Source: PubChem BioAssay (The Scripps Research Institute Molecular Screening Center)
